High-throughput results as filed in PubChem BioAssay.
Rows were chosen to be rich in hits. Some 4% of all compounds tested hit in one or more screens of this group.
RecA intein inh: Mtb RecA intein splicing inhibitors, primary screen, biochemical, fluorescence, HTS; 0.75% of 290,000 active; AID 2221, 2009; inhibition, % (no concentration beside the values); cell-free RecA intein splicing; in the data active means inhibition above about 30%; inconclusive means no clear call, values can overlap the other calls;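 further: 0% = vehicle wells and 100% = reference inhibitor control wells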
UGM FP inh: M. tuberculosis UGM enzyme inhibitors, primary screen, biochemical, fluorescence polarization, single point. purified UGM, fluorescence polarization probe displacement. 0.06% of 320,000 active. inhibition, % at 10 µM. UDP-galactopyranose mutase (Mycobacterium tuberculosis (strain ATCC 25618 / H37Rv)), …; in the data active means inhibition above about 10%, passing the limit was not always enough; inconclusive means no clear call, values can overlap the other calls
Target sequence (P9WIQ1 whole entry, looked up): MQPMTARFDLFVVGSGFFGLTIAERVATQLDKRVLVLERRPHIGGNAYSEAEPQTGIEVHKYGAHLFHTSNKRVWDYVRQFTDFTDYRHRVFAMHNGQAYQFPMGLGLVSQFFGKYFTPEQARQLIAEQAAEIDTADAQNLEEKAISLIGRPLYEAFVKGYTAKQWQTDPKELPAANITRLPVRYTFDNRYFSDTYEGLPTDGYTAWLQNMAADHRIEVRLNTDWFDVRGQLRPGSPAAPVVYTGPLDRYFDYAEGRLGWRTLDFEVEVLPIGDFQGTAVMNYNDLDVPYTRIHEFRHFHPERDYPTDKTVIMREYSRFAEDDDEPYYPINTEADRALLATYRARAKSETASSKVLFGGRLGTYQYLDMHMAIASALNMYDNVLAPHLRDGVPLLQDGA
Rv3671c inh: Rv3671c serine protease inhibitors, primary screen, biochemical, fluorescence polarization, M. tuberculosis H37Rv | P9WHR9 | inhibition, % at 5.96 µM | 0.048% of 320,000 active; in the data active means inhibition above about 38%;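 further: extracellular domain of Rv3671c used as enzyme; 0% = enzyme with DMSO and 100% = no enzyme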
Mtb betalactam: beta-lactam sensitization of Mtb H37Rv, H37Rv | M. tuberculosis H37Rv growth with meropenem, percent inhibition | inhibition, % at 25 µM | 0.27% of 330,000 active | AID 434955, 2010; call rule not given here;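 further: growth measured after seven days incubation then overnight dye step; 0% = bacteria only wells and 100% = bacteria with antibiotic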
GDH-TPI counter-1: GDH-TPI coupling enzyme inhibitors, primary screen, artefact control for M. tuberculosis FBA inhibitor project, biochemical, absorbance, full deck. GDH-TPI coupled enzyme counterscreen, NADH absorbance. inhibition, % at 4.8 µM. 1.2% of 360,000 active. AID 588335, 2011; in the data active means inhibition above about 30%;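 further: 0% = DMSO wells and 100% = wells lacking the enzyme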
Mtb FBA inh: Mtb FBA enzyme inhibitors, primary screen, biochemical, fluorescence, strain H37Rv; 2.3% of 360,000 active; purified M. tuberculosis FBA, fluorescence read-out; AID 588726, 2011; Fructose-bisphosphate aldolase (Mycobacterium tuberculosis (strain ATCC 25618 / H37Rv)), …; inhibition, % at 1 µM;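 further: 0% = vehicle and 100% = reference inhibitor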
Mtb FBA confirm: M. tuberculosis aldolase blockers, biochemical, fluorescence, strain H37Rv, confirmation; inhibition, % at 1 µM; 78% of 5,600 active; purified M. tuberculosis FBA, fluorescence read-out; shares compounds with Mtb FBA inh;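 further: 0% = vehicle wells and 100% = reference inhibitor wells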
GDH-TPI counter-2: GDH-TPI coupling enzyme inhibitors, artefact control for M. tuberculosis FBA inhibitor project, biochemical, fluorescence, high throughput. shares compounds with Mtb FBA inh. GDH-TPI coupled enzyme counterscreen. inhibition, % at 1 µM. 81% of 5,600 active. AID 652141, 2013; in the data active means inhibition above about 10%
The depositor's hits bear a star; i = inactive; ? = inconclusive; / = not tested or not shown; + = active, no number. Unless noted, no stated cut-off is given here; in the data, active means inhibition above about 27%; inactive means the rest.

SMILES	RecA intein inh	UGM FP inh	Rv3671c inh	Mtb betalactam	GDH-TPI counter-1	Mtb FBA inh	Mtb FBA confirm	GDH-TPI counter-2
CN(C)CCNC(=O)c1coc(=O)c(Br)c1	-2	2	1	-6	10	66*	+	+
O=C(NN1CC(C(=O)OCc2ccc(Cl)cc2Cl)CC1=O)c1ccccc1 (centres undefined)	2	3	/	5	1	4	/	/
NC(=O)c1ccc(N2CCN(c3ccc(O)cc3)CC2)c([N+](=O)[O-])c1	-3	2	-6	-3	7	-2	/	/
Cc1cc(O)c2c(c1)C(=O)[C@@]13Oc4c5c(c(O)c6c(O)cc(C)cc46)C(=O)C[C@H](O)[C@H]5[C@@H]1[C@@H](O)CC(=O)C3=C2O	/	/	/	/	3	-5	/	/
COc1ccccc1-n1c(C)c(C(=O)O)c2cc(OC)c3ccccc3c21	8	0	-6	-6	1	27*	87*	82*
CN(C)/C=C1\N=C(c2ccc(Cl)cc2Cl)OC1=O	-1	0	3	/	20	-2	/	/
Cc1ccccc1SCc1noc(C(=O)NCC2CCCO2)c1C(=O)O (centres undefined)	-2	3	5	-7	3	1	/	/
O=C(c1cc2ccccn2n1)N1CCN(c2cccc(C(F)(F)F)c2)CC1	-7	0	-3	-4	-5	5	/	/
COc1cc([N+](=O)[O-])c2nc(C(=O)O)ccc2c1	/	/	/	/	4	-1	/	/
O=C1c2cccc3cccc(c23)C(=O)N1CC1CCN(S(=O)(=O)c2ccccc2)CC1	/	/	/	/	-5	54*	47*	29*
Cc1cc(OCC(=O)Nc2ccc(S(=O)(=O)N3CCN(C)CC3)cc2)cc(C)c1Cl	2	0	-22	-2	7	-3	/	/
CC(=O)Nc1ccc(-c2ccnc3c2CC(C)(C(=O)NCc2ccco2)O3)cc1 (centres undefined)	/	/	/	/	7	10	/	/
Cc1onc(-c2ccccc2)c1C(=O)Nc1ccc(Cl)c(S(=O)(=O)N2CCOCC2)c1	/	-1	-8	2	-2	-1	/	/
Cc1cc(C)c(C(=O)/C=C/C=C/c2ccccc2)c(=O)[nH]1	-9	-1	-1	7	23	-2	/	/
Cc1c(OCc2ccc(C(=O)O)o2)ccc2c3c(c(=O)oc12)CCC3	-1	?	3	2	12	72*	28*	25*
CCn1c(SCC(=O)NC2CCCCC2)nc2ccccc2c1=O	1	1	-13	-14	5	11	/	/
COCCN(Cc1ccccc1)C(=O)c1cccc(S(=O)(=O)N(C)c2c(C)n(C)n(-c3ccccc3)c2=O)c1	0	0	3	-9	-1	-2	/	/
c1ccc(Nc2c(-c3ccco3)nc3ccccn23)cc1	-3	1	2	2	12	111*	99*	71*
CC(Nc1oc(-c2ccco2)nc1C#N)c1ccccc1 (centres undefined)	3	1	-11	4	13	49*	0	-3
CCS(=O)(=O)N1CCC2(CC1)OCCN2S(=O)(=O)c1ccccc1	/	/	/	/	-2	0	/	/
C=CCOc1ccc2c(OC)c3ccoc3nc2c1OC	11	-1	-6	-2	1	87*	40*	28*
COCc1cc(=O)n2[nH]c(-c3ccccc3)cc2n1	0	-1	0	4	1	33*	+	+
COc1ccc2oc(-c3ccccc3)c(C(=O)N3CCOCC3)c2c1	-3	0	1	-5	11	40*	72*	48*
Cc1c(NC(=O)C(C)C)cccc1-c1nc2ncccc2o1	-1	-2	7	3	9	29*	-7	-8
Cc1ccc2c(c1)c1ncnc(N3CCN(c4ccccc4)CC3)c1n2C	/	-1	1	-4	3	11	/	/
SMILES	RecA intein inh	UGM FP inh	Rv3671c inh	Mtb betalactam	GDH-TPI counter-1	Mtb FBA inh	Mtb FBA confirm	GDH-TPI counter-2
COC(=O)C1=CN(Cc2ccc(OC)cc2)C=C(C(=O)OC)C1c1cc(OC)c(OC)c(OC)c1	-17	0	-3	0	1	48*	88*	64*
Cc1c(OCC(=O)N2CCN(c3ccccc3)CC2)ccc2c3c(c(=O)oc12)CCCC3	1	2	-1	-3	-8	-7	/	/
COc1ccccc1C1=NC(c2ccccc2)CN1c1ccccc1 (centres undefined)	-10	1	4	0	2	102*	89*	63*
Cc1ccc(NC(=O)c2cc(F)c(F)cc2Cl)nc1	-2	0	6	-7	-1	82*	136*	124*
COc1ccc(NC(=O)CN(C)C(=O)CCc2c[nH]c3ccccc23)cc1	/	-2	-3	0	-2	2	/	/
CCCCC1C(C#N)=C(C)NC2=C1C(=O)CC(C)(C)C2 (centres undefined)	-97	3	-1	-5	12	57*	63*	45*
CCc1nc2ccc(C(=O)Nc3cccc(OC)c3)cn2c1N(CC)CCN(C)C	/	/	/	/	3	-5	/	/
COc1ccc2c(COC(=O)CNC(=O)C34CC5CC(CC(C5)C3)C4)cc(=O)oc2c1	-3	2	-8	-4	12	85*	+	167*
Cc1ccccc1CNC(=O)c1ccccc1NS(C)(=O)=O	1	5	-10	-6	14	59*	60*	51*
